# Bioassay records from PubChem.
# A selection: hits, their analogues and other compounds. The true share with any hit is near 9%.
# ALOX12 inh: inhibitors of human 12S-lipoxygenase ALOX12; P18054; purified 12hLO, xylenol orange hydroperoxide absorbance; Potency, µM (doses to about 108 µM), inactives show top-dose activity change, negative = inhibition, most hits filed as inhibitors; 580,000 compounds, 1.1% hits; AID 1671190; further: on the % scale 0 is the no-effect control and ±100 the full control effect
#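 Purified human 12hLO (150 nM final) in 25 mM Hepes, 0.01% Triton X-100, pH 7.0 was preincubated 15 min at room temperature with compound. Then 40 uM arachidonic acid was added, 30 min. Hydroperoxide was read by Fe-XO absorbance ratio 573/405 nm.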
# HP1b chromo inh: inhibitors of HP1-beta chromodomain binding to methylated histone tails | P83916 | AlphaScreen HP1-beta / biotin-H3K9me3 peptide binding | Potency, µM (titrated, usually from 114 µM), for the others: at the top dose activity change, negative = inhibition, most hits filed as inhibitors | 390,000 compounds, 0.56% hits | AID 540317; further: nearly all actives have a fitted effect of over 70% in size
#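 Compound inhibition of the preformed complex between 50 nM HP1-beta and 50 nM biotinylated H3K9me3 peptide was read by AlphaScreen. Buffer was PBS pH 7.4 with 0.01% Tween-20. Incubations ran 30 min at room temperature, with 10 ug/mL donor/acceptor beads.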
# JMJD2A Tudor inh: blocks the human JMJD2A Tudor domain | O75164 | AlphaScreen JMJD2A-Tudor / H3K4me3 peptide binding | Potency, µM (series often up to 114 µM), without a hit: top-dose activity change, negative = inhibition, hits mostly inhibitors | 390,000 compounds, 4.4% hits | AID 504339; further: on the % scale 0 is the no-effect control and ±100 the full control effect; nearly all actives have a fitted effect of over 50% in size
# G9a block: inhibitors of human histone lysine methyltransferase G9a; 350,000 compounds, 8.8% hits; Potency, µM (doses to about 102 µM), for the others: at the top dose activity, negative = inhibition, most hits filed as inhibitors; AID 504332; G9a H3K9 monomethylation, AlphaScreen, 2 h; further: on the % scale 0 is the no-effect control and ±100 the full control effect; nearly all actives have a fitted effect of over 75% in size
#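 Enzyme 20 nM + cpd, 15 min RT; add b-H3K9 pep 500 nM / SAM 20 uM; 2 h RT; anti-H3K9me1 Ab 0.5 ug/mL + SA donor / anti-rabbit acceptor beads 20 ug/mL each, 10 min; AlphaScreen read.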
# PLK1 PBD inh: inhibitors of human PLK1 polo-box domain binding. 360,000 compounds, 2.8% hits. Plk1 PBD binding of FITC phosphopeptide, fluorescence polarization. P53350. Potency, µM, inactives show max response, negative = inhibition, usual class: inhibitors; further: series mostly up to about 57 µM; on the % scale 0 is the no-effect control and ±100 the full control effect; nearly all actives have a fitted effect of over 65% in size
# BAZ2B inh: blocks human BAZ2B; Q9UIF8; 360,000 compounds, 4.4% hits; Potency, µM (top dose mostly 114 µM), for the others: at the highest dose activity change, negative = inhibition, usual class: inhibitors; AlphaScreen BAZ2B-H3K14Ac peptide displacement; further: on the % scale 0 is the no-effect control and ±100 the full control effect; nearly all actives have a fitted effect of over 60% in size
#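 BAZ2B (50 nM) with biotin-H3(5-23)K14Ac peptide (50 nM) in PBS pH 7.4, 0.01% Tween-20, preformed 30 min, then compound 30 min at room temperature; top concentration 110uM. AlphaScreen streptavidin donor/nickel chelate acceptor beads (10 ug/mL final), 20 min dark, signal read.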
# * = called active by the depositor; ? = inconclusive; nt = no result shown; [ ] = remark or other dose. The call rests on the fitted dose curve; in most records, active means well fitted curve in the direction sought with a large enough effect; inconclusive means small, poorly fitted or top-dose-only effect, or another doubt; inactive means no such curve, though single readings can be large; an effect the other way counts as inactive or inconclusive. Potency means the concentration at half of the fitted maximal effect.
SMILES,ALOX12 inh,HP1b chromo inh,JMJD2A Tudor inh,G9a block,PLK1 PBD inh,BAZ2B inh
CCN(CC)C(=S)SCC(=O)c1ccccc1,-24%,58%,20%,-1%,-8%,27%[57.1 µM]
O=C(N[C@H](Cc1ccncc1)C1CC(O)C1)c1ccc(CO)o1 (stereo partly drawn),22%,nt,nt,nt,nt,nt
Cc1nc(Nc2cccc(F)c2)c2oc3ccccc3c2n1,?,18%,-6%,?,-2%,-39%
Nc1nc(SCC(=O)Nc2ccc(Cl)cn2)n[nH]1,-1%,?,-17%[11.4 µM],-30%,30µM*,-10%
O=C(NC1CCCCCC1)C(=S)NC1CCCCC1,-9%,32%,-28%,35µM*,?,17%
Nc1cc(=O)[nH]c(SCC(=O)Nc2nc3ccc([N+](=O)[O-])cc3s2)n1,nt,nt,nt,40µM*,nt,?
CC(=O)Nc1ccc(S(=O)(=O)N2CCN3CCCC3C2)cc1 (stereo not drawn),-9%,30%,-1%,79µM*,0%,-9%
CCOc1cc(C2Nc3ccccc3C(=O)N2c2ccccc2)ccc1O (stereo not drawn),7%,18%,-1%,20%,-12%,-5%
CC(=O)Nc1ccc(NC(=O)C(C)OC(=O)c2cc(S(=O)(=O)N(C)C)ccc2N2CCCC2)cc1 (stereo not drawn),-15%,12%,-14%,?,-9%,-3%
CCOC(=O)N1CCN(S(=O)(=O)c2ccc(C(=O)Nc3nc4ccccc4s3)cc2)CC1,9%,22%,-14%,50µM*,-2%,5%
Cc1ccc(-c2cn(C[C@H]3CC[C@@H]([C@@H]4CC[C@H](Cn5cc(-c6ccc(C)cc6)nn5)O4)O3)nn2)cc1,-21%,41%,-16%,nt,2%,39%
CCOC(=O)CN1C(=O)S/C(=C/c2ccc(N3CCCCC3)o2)C1=O,7.9µM*,17%,50µM*,3.2µM*,73%,-7%
CSc1ccc(/C=N/Nc2nc(C)cc(=O)[nH]2)cc1,-1%,15%,?,1%,-6%,-6%
CSc1nc(Oc2cccc(C(F)(F)F)c2)cc(C(F)(F)F)n1,-2%,123%,22%[11.4 µM],47%[59 µM],27µM*,39%
C/C(=N\NC(=O)c1ccc(CSc2cccc3cccnc23)cc1)C1CCCCC1,9%,10%,-18%,-7%[59 µM],-5%,-10%
COc1cccc(/C=N/NC(=O)c2ccc([N+](=O)[O-])cc2Cl)c1O,-18%,11%,-34%,?,-7%,?
Cn1c(SCC(=O)c2ccc3c(c2)OCO3)nnc1C1COc2ccccc2O1 (stereo not drawn),-32%,37%,50µM*,?,?,6%
Cc1noc(C)c1CSc1nnc(-c2ccccc2F)n1CCc1ccccc1,-2%,50%,-13%,40µM*,-15%,6%
Cc1ccc2nc(SCC(=O)NC3CC3)[nH]c2c1,-6%,16%,-5%,20%,-13%,-26%
O=C1Nc2ccccc2Oc2cc(Oc3ccccc3)ccc21,4%,?,50µM*,?,nt,45µM*
COc1ccc(Cl)cc1NC(=O)c1cc(-c2ccccc2)on1,8%,40%,-5%,3%[0.501 µM],-8%,-14%
O=S(=O)(CCSc1nncs1)c1ccccc1,-34%,nt,nt,nt,nt,nt
Cc1c(O)c(=O)n(-c2ccccc2)n1C,?,16%,-8%,8.9µM*,-1%,30%
O=C(O)c1ccc(CSc2nc3ccc(NC(=O)c4ccccc4C(=O)O)cc3s2)cc1,-7%,73%,-33%,45µM*,-17%,?
CCN(CC)C(=O)c1nn(-c2ccc(OC)cc2)c(=O)c2c(N)scc12,nt,nt,56µM*,nt,nt,nt
SMILES,ALOX12 inh,HP1b chromo inh,JMJD2A Tudor inh,G9a block,PLK1 PBD inh,BAZ2B inh
O=C(NCc1ccccc1)C(=O)Nc1nc(C23CC4CC(CC(C4)C2)C3)cs1,-13%,31%,-15%,30%[59 µM],-6%,11%
O=C(O)c1cccc(N2C(=O)c3cc([N+](=O)[O-])cc4cc([N+](=O)[O-])cc(c34)C2=O)c1,-9%,?,50µM*,nt,8.4µM*,56µM*
O=C(Cc1ccccc1)NC(=S)Nc1ccc(OC(F)F)cc1,35µM*,47%,-6%,9%,-3%,-17%
CN1CCc2nc(NC(=O)CN3C(=O)COc4ccccc43)sc2C1,-14%,nt,nt,nt,nt,nt
CCN(CC)CCOc1ccc(/C(=C(/Cl)c2ccccc2)c2ccccc2)cc1,-31%,?,56µM*,nt,-13%,?
Cc1ccc(NCC(=O)N/N=C/c2ccc(C(=O)O)cc2)cc1,26%,35%,-7%[11.4 µM],-23%,-7%,-13%
O=C(O)c1ccc(N2C(=O)CC(SC(=NCc3ccc4c(c3)OCO4)Nc3ccccc3)C2=O)cc1 (stereo not drawn),-9%,21%,-27%,nt,53µM*,?
Fc1ccc(C2CC(c3ccco3)=NN2c2ccccc2)cc1 (stereo not drawn),?,379%,194%,nt,2%,147%
CCCCC1(C)OC(=O)C(=Cc2ccc(SC)cc2)C(=O)O1 (stereo not drawn),-22%,29%,2%,-1%[59 µM],2.4µM*,-3%
CC(=O)c1cccc(S(=O)(=O)Nc2cccnc2)c1,8.9µM*,13%,-9%,45µM*,-17%,-37%
S=c1[nH]nc(-c2ccncc2)n1/N=C/c1cccc2ccccc12,-11%,nt,nt,1.1µM*,nt,-7%
CCOc1ccc(CN2CCN(S(=O)(=O)c3ccc(NC(C)=O)cc3)CC2)cc1OC,?,?,22µM*,6.3µM*,2%,50µM*
Cc1ccc(C(=O)NC(=S)NNC(=O)CC#N)cc1,-27%,11%,?,8.9µM*,-11%,-26%
CC(=O)c1ccc(NC(=O)Cn2c(=O)cc(C)c3c(C)nn(-c4cccc(F)c4)c32)cc1,-23%,-17%,-15%,16%[59 µM],nt,-2%
CN(C)c1cccc(CNC(=O)c2csc([C@@H]3O[C@H](CO)[C@@H](O)[C@H]3O)n2)c1,?,nt,nt,nt,-10%,nt
CCCCc1c(C)nc2ccc(Br)cc2c1SCCC#N,nt,nt,nt,28µM*,nt,19%
COc1cc(OC)c(C2=CCN(S(=O)(=O)N3CCCCC3C)CC2)c(OC)c1 (stereo not drawn),-21%,nt,nt,nt,nt,nt
COc1ccccc1NS(=O)(=O)c1ccc2[nH]c(=S)oc2c1,?,12%,-24%,nt,?,nt
CC(C)N(C(=O)[C@H]1C[C@H](CC(=O)NCc2ccco2)C(=O)N2CCc3c([nH]c4ccc(Cl)cc34)[C@]12C)C(C)C,-4%,?,?,nt,-6%,nt
